Assay results taken from PubChem BioAssay AID1159580 (chemical genetic matrix, 2015).
Hit rate of the full screen: of about 5,500 compounds, about 2,000 (36%) were called active. Roughly 18% stayed inconclusive and do not appear here. Rule as the data show it: active = normalized growth mostly below about 0.91 (no sharp cut-off); inconclusive = no clear call, values can overlap the other calls; inactive = mostly above about 0.92. The list shows a part of the results.

Assay: chemical genetic growth profiling, strain panel (AID 1159580);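 also: tested at 20 µM; growth read once vehicle control cultures reached saturation at 30 °C; 1 = growth at the plate median or of vehicle wells; lower values mean less growth of the strain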
Details: S. cerevisiae deletion strains, growth OD

Measured: normalized growth

CC1(C)C2CCC1(C)C(O)C2 (stereo not drawn)
inactive: locus YHR030C, strain SLT2, hits give low values 0.98 | locus YHR079C, strain IRE1, hits give low values 0.981 | locus YJL095W, strain BCK1, hits give low values 0.999 | locus YJR066W, strain TOR1, hits give low values 0.923 | locus YLR113W, strain HOG1, hits give low values 0.991 | locus YNL183C, strain NPR1, hits give low values 0.947 | locus YOR231W, strain MKK1, hits give low values 0.992 | locus YPL256C, strain CLN2, hits give low values 0.993
